# Experimental data: the supplement of paper PMC6607015
# Counter-ions that a name gives are not always drawn.
# What was measured:
# Conditions in all cases: compound concentration in added solution (µM; 5 µl added to 20 µl cells): 10; 18 h
# A431 [1] = test: LBPA endosome anti-LBPA integrated intensity (sum per cell), Z-score; higher = more LBPA staining
# Procedure, shortened: (§1)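 Reported values are Z-scores from AcuityXpress normalisation of per-cell integrated LBPA or filipin staining. HeLa MZ or A431 cells (3,500/well in 20 µl) were seeded onto 5 µl of 10 µM compound solution in duplicate 384-well plates, incubated 18 h, fixed in 4% PFA, stained and imaged at 20×. MetaXpress segmentation measured the intensity over the whole cell or within LBPA endosomes.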
# HeLa MZ [2] = test: as above
# Procedure, shortened: as §1
# A431 [3] = test: whole-cell filipin (free cholesterol) integrated intensity, Z-score; higher = more cholesterol staining
# Procedure, shortened: as §1
# HeLa MZ [4] = test: as above
# Procedure, shortened: as §1
# A431 [5] = test: filipin (cholesterol) integrated intensity within LBPA endosomes, Z-score; higher = more cholesterol in LBPA endosomes
# Procedure, shortened: as §1
# HeLa MZ [6] = test: as above
# Procedure, shortened: as §1
SMILES,LBPA endosome anti-LBPA integrated intensity (z-score) (A431 [1]),LBPA endosome anti-LBPA integrated intensity (z-score) (HeLa MZ [2]),whole-cell filipin (z-score) (A431 [3]),whole-cell filipin (z-score) (HeLa MZ [4]),filipin (z-score) (A431 [5]),filipin (z-score) (HeLa MZ [6])
C/C(=C(\CCOP(=O)(O)O)SC(=O)c1ccccc1)N(C=O)Cc1cnc(C)nc1N [Benfotiamine],-0.532,-0.653,-0.469,-0.157,-0.411,-0.31
CCCN[C@H]1CCc2nc(N)sc2C1 [Pramipexole],-0.166,0.761,0.197,0.182,-0.247,-0.149
CN(C)CCOC(c1ccccc1)c1ccccc1.Cn1c(=O)c2[nH]c(Cl)nc2n(C)c1=O [Dimenhydrinate],-0.457,0.504,-0.514,-0.355,-0.463,-0.165
c1ccc2[nH]c(-c3cscn3)nc2c1 [Tiabendazole],-0.626,-1.01,-0.678,-0.558,-0.54,-0.645
Cn1cnc2c1c(=O)[nH]c(=O)n2C [Theobromine],-0.566,-1.37,-0.361,-0.586,-0.492,-0.483
CCN(CC)CCOC(=O)C1(C2CCCCC2)CCCCC1 [Dicyclomine hydrochloride],-0.0951,0.203,0.137,-0.144,0.0207,0.0362
O=c1[nH]c(=O)n([C@H]2C[C@H](O)[C@@H](CO)O2)cc1C(F)(F)F [Trifluridine],-0.394,0.648,3.04,3.8,-0.544,-0.762
CO/N=C(\C(=O)N[C@@H]1C(=O)N2C(C(=O)O)=C(C[N+]3(C)CCCC3)CS[C@H]12)c1csc(N)n1 [Cefepime hydrochloride],-0.483,-1.02,-0.176,-0.327,-0.47,-0.504
NC12CC3CC(CC(C3)C1)C2 [Adamantamine fumarate],-0.644,-1.51,-0.89,-0.605,-0.499,-0.616
O=C(CCCN1CCN(c2ccccn2)CC1)c1ccc(F)cc1 [Azaperone],-0.0879,0.592,0.0723,0.216,-0.168,0.329
O=C(O)CCC(=O)Nc1ccc(S(=O)(=O)Nc2nccs2)cc1 [Succinylsulfathiazole],-0.428,-0.709,-0.288,-0.818,-0.463,-0.508
Nc1ccccc1S(N)(=O)=O [2-Aminobenzenesulfonamide],-0.461,-0.0157,-0.474,-0.217,-0.417,-0.589
OCCN1C[C@H](O)[C@@H](O)[C@H](O)[C@H]1CO [Miglitol],-0.534,-0.285,-0.628,-0.643,-0.487,-0.578
Cc1c(OCC(F)(F)F)ccnc1C[S+]([O-])c1nc2ccccc2[nH]1 (stereo unspecified) [Lansoprazole],-0.504,0.142,0.199,0.176,-0.31,-0.222
CCOC(=O)[N-]c1c[n+](N2CCOCC2)no1 [Molsidomine],-0.56,0.0751,-0.59,-0.136,-0.558,-0.532
C#C[C@]1(O)CC[C@H]2[C@@H]3CCC4=Cc5oncc5C[C@]4(C)[C@H]3CC[C@@]21C [Danazol],-0.455,-0.444,-0.615,-0.566,-0.449,-0.556
O=C(O)c1ccccc1Nc1cccc(C(F)(F)F)c1 [Flufenamic acid],-0.586,-0.521,-0.734,-0.685,-0.54,-0.632
O=C(NCC(O)CO)c1c(I)c(C(=O)NCC(O)CO)c(I)c(N(CCO)C(=O)CO)c1I (stereo unspecified) [Ioversol],-0.561,-1.26,-0.43,-0.621,-0.499,-0.701
CC1CCc2c(N3CCC(O)CC3)c(F)cc3c(=O)c(C(=O)O)cn1c23 (stereo unspecified) [Nadifloxacin],-0.419,-1.21,-0.24,-0.254,-0.402,-0.471
Cn1c(=O)c2c(ncn2CC(=O)O)n(C)c1=O [Acefylline],-0.332,0.383,-0.237,-0.0327,-0.446,-0.485
COc1ccccc1OCC(O)CO (stereo unspecified) [Guaifenesin],-0.398,-0.463,-0.553,-0.523,-0.471,-0.504
C(=C\c1ccccc1)/CN1CCN(C(c2ccccc2)c2ccccc2)CC1 [Cinnarizine],-0.223,0.618,-0.605,-0.52,-0.314,-0.0159
CCCOc1ccc(C(=O)OCCN(CC)CC)cc1N [Proparacaine hydrochloride],-0.432,0.26,-0.369,-0.271,-0.454,-0.0385
NC[C@H]1CC[C@H](C(=O)O)CC1 [Tranexamic acid],-0.452,-0.543,-0.422,-0.896,-0.524,-0.663
O=C(C1CCCCC1)N1CC(=O)N2CCc3ccccc3C2C1 (stereo unspecified) [Praziquantel],-0.253,-0.0737,-0.0988,0.0128,-0.417,-0.225
Nc1nc(=O)c2c([nH]1)NC[C@@H](CNc1ccc(C(=O)N[C@@H](CCC(=O)O)C(=O)O)cc1)N2C=O [Folinic acid calcium salt],-0.476,-0.265,-0.437,-0.13,-0.451,-0.42
